# Assay results as given in PubChem BioAssay (NCATS).
# Results filed as inconclusive are left out. Active and inactive are the calls of the source. The call rests on the fitted dose curve; in most records, active means well fitted inhibition curve with a large enough effect; inconclusive means small, poorly fitted or top-dose-only effect; inactive means flat fitted curve, though single readings scatter.
# Experiment: High Content Imaging Cell-Based qHTS for Inhibitors of the mTORC1 Signaling Pathway in MEF (Tsc2-/-, p53-/-) Cells (AID 2666);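 further: percent of cells scored positive for phospho-rpS6 Ser235/236 immunostaining by imaging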
# Details: series mostly up to 38.3 µM
# Excerpt: NIH Molecular Libraries Probe Production Centers Network [MLPCN]
# NIH Chemical Genomics Center [NCGC]
# Assay Submitter (PI): Blenis, John; Hoffman, Greg; Harvard University
# NCGC Assay Overview: Thee mammalian target of rapamycin (mTOR) is an intracellular serine/threonine kinase Aberrant regulation of mTOR signaling plays a causative role in a number of human diseases, including cancer, benign tumors such as lymphangioleiomyomatosis (LAM) and Tuberous Sclerosis Complex (TSC), and metabolic diseases such as diabetes and obesity. This project aims to identify inhibitors of ribosomal protein S6 (rpS6) phosphorylation. The phosphorylation of rpS6 is a key event downstream of mTOR activation. The assay uses a phospho-specific antibody of phospho-rpS6 to detect inhibitors of mTOR activation. Mutations in the Tsc1 and Tsc2 genes are the underlying genetic lesions responsible for TSC, causing constitutive activation of the mTORC1 pathway and leading to profound effects on cell metabolism. Aberrant metabolism in cancer has recently received significant attention as a target to develop therapeutic agents in the treatment of cancer1. As Tsc2-/- cells have lost the ability to respond to energy and growth factor deprivation, these cells are unable to properly down regulate cellular biosynthetic processes in response to metabolic stress, and are thus extremely sensitive to glucose deprivation-induced death.2 A central goal of this project is to explore the unique cell survival and metabolic properties of cells with Tsc1 or Tsc2 by screening for compounds that selectively target the Tsc2-/- MEFs by screening both Tsc2-/- and WT MEF cell lines. We hope to better understand these aspects of TSC physiology in order to exploit them for therapeutic benefit.
# NCGC IN Cell Assay Protocol:
# For quantitative high throughput analysis of mTORC1 signaling, we developed a cell-based assay for immuno-fluorescence based detection of rpS6 phosphorylation on the Acumen Explorer that will be used a platform for the primary small molecule screen. Mouse embryonic fibroblasts (MEFs) are cultured in 1536-well plates using DMEM + 10% FBS. Twenty-four hrs after plating, test compounds (solubilized in DMSO) are delivered and incubated with the cells for 24 hrs at 37 degree Celsius. Following the incubation, media with compound is aspirated and the cells are fixed in 4% paraformaldehyde (PFA) containing PBS + 0.2% TX-100. Next, PFA is aspirated, cells are washed two times with PBS plus 0.2% TX-100 and the cells are blocked for 1 hr at room temperature (blocking buffer: LiCOR Blocking Buffer plus 0.2% TX-100). This is followed by aspiration and staining with Alexa-488 conjugated-phospho-rpS6 Ser235/236 antibody for 2 hours at room temperature (Cell Signaling Technology # 4803, 1:50 dilution in blocking buffer). Cells are washed two times with PBS plus 0.2% TX-100, and stained with 10 uM propidium iodide (PI) for 20-25 minutes for cell number measurement (1:500 dilution of Hoescht staining is also added for IN Cell imaging). Active wells which are selected (based on Acumen results) are imaged on the IN Cell 1000 (GE Healthcare) using the D360/40X and HQ480/40X excitation filters for the Hoechst and Alexa-488 cytoplasmic stains, respectively. The fluorescence emission filters used were HQ460/40M and HQ535/50M for the Hoechst and Alexa-488 cytoplasmic stains, respectively. The normalized phospho-S6 staining is calculated as the ratio of […] for the single concentration rapamycin control ([…] nM) and DMSO columns. […] Inhibition of the pathway is defined based on the normalized phospho-S6 intensity in rapamycin treated cells. Each treatment is reported as the % positive cells in the well, where thresholds are defined by selecting wells with the highest and lowest signal and differentiating between the % non-active and % active populations. […]
row,Structure (SMILES),outcome
1,CNCCCC12CCC(c3ccccc31)c1ccccc12,inactive
2,OCCN(CCO)c1nc(N2CCCCC2)c2nc(N(CCO)CCO)nc(N3CCCCC3)c2n1,inactive
3,CN(C)CCOC(c1ccccc1)c1ccccc1,inactive
4,Cn1c(=O)c2[nH]cnc2n(C)c1=O,inactive
5,O=C(CCCN1CCC(O)(c2ccc(Cl)cc2)CC1)c1ccc(F)cc1,inactive
6,COc1ccccc1N1CCN(CC(O)COc2cccc3ccccc23)CC1 (stereo not given),inactive
7,Cc1cc(C(C)(C)C)cc(C)c1CC1=NCCN1,inactive
8,CN(Cc1cnc2nc(N)nc(N)c2n1)c1ccc(C(=O)N[C@@H](CCC(=O)O)C(=O)O)cc1,inactive
9,CCC1(c2ccccc2)C(=O)NCNC1=O,inactive
10,CC(C)NCC(O)c1ccc(O)c(O)c1 (stereo not given),inactive
11,COC(=O)Nc1nc2ccc(C(=O)c3cccs3)cc2[nH]1,inactive
12,O=C(c1ccc(F)cc1)C1CCN(CCn2c(=O)[nH]c3ccccc3c2=O)CC1,inactive
13,O=C1c2c(O)ccc(O)c2C(=O)c2c(NCCNCCO)ccc(NCCNCCO)c21,inactive
14,CC(COc1ccccc1)N(CCCl)Cc1ccccc1 (stereo not given),inactive
15,CC(C)NCC(O)COc1ccc(CCOCC2CC2)cc1 (stereo not given),inactive
16,CC(C)(Oc1ccc(C2CC2(Cl)Cl)cc1)C(=O)O (stereo not given),inactive
17,COc1ccccc1OCCNCC(O)COc1cccc2[nH]c3ccccc3c12 (stereo not given),inactive
18,O=C1Cc2cc(CCN3CCN(c4nsc5ccccc45)CC3)c(Cl)cc2N1,inactive
19,O=C1N(c2ccccc2)c2ccccc2C1(Cc1ccncc1)Cc1ccncc1,inactive
20,Clc1ccccc1C(c1ccccc1)(c1ccccc1)n1ccnc1,inactive

row,Structure (SMILES),outcome
1,Cn1cnc2c1c(=O)[nH]c(=O)n2C,inactive
2,COc1ccccc1OCC(O)CN1CCN(CC(=O)Nc2c(C)cccc2C)CC1 (stereo not given),inactive
3,O=c1[nH]cc(F)c(=O)[nH]1,inactive
4,CN1CCN(C2=Nc3cc(Cl)ccc3Nc3ccccc32)CC1,inactive
5,O=c1c(O)c(-c2ccc(O)c(O)c2)oc2cc(O)cc(O)c12,inactive
6,O=C(c1ccc(OCCN2CCCCC2)cc1)c1c(-c2ccc(O)cc2)sc2cc(O)ccc12,inactive
7,CCOC(=O)c1ncn2c1CN(C)C(=O)c1cc(F)ccc1-2,inactive
8,COc1ccc(CCN(C)CCCC(C#N)(c2ccc(OC)c(OC)c2)C(C)C)cc1OC (stereo not given),inactive
9,Cn1ccc2cc3c(cc21)CCN3C(=O)Nc1cccnc1,inactive
10,Clc1ccc2c(c1)C(N1CCNCC1)=Nc1ccccc1O2,inactive
11,CCC1(C)CC(=O)NC1=O (stereo not given),inactive
12,CN(C)c1nc(N(C)C)nc(N(C)C)n1,inactive
13,Clc1ccc(C(c2ccccc2Cl)C(Cl)Cl)cc1 (stereo not given),inactive
14,NCCc1cnc[nH]1,inactive
15,NS(=O)(=O)c1cc2c(cc1Cl)NCNS2(=O)=O,inactive
16,COc1ccc(C2CNC(=O)C2)cc1OC1CCCC1 (stereo not given),inactive
17,CC12CC3CC(C)(C1)CC(N)(C3)C2,inactive
18,NCCCCCC(=O)O,inactive
19,CC[N+](CC)(CC)CCOc1cccc(OCC[N+](CC)(CC)CC)c1OCC[N+](CC)(CC)CC,inactive
20,CN1CCC(=C2c3ccccc3CC(=O)c3sccc32)CC1,inactive
